This is an account of results in paper PMC4552634, “A New Set of Chemical Starting Points with Plasmodium falciparum Transmission-Blocking Potential for Antimalarial Drug Discovery” (PLoS ONE, 2015).

Molecules are shown by their SMILES. Out of some 13,000 compounds screened, about 3,200 (25%) showed an effect of 50% or more. This is one part of the list.

The subject of this assay is P. falciparum stage V gametocytes. The arrangement: BacTiter-Glo ATP luminescence viability of purified stage V gametocytes in 384-well plates, per cent inhibition versus DMSO. The settings on record: 48 h, 5 µM; inhibitor.
In the case of `Cc1ccc(Nc2nc(N)c3ccccc3n2)cc1.Cl` [TCMDC-123638], the “% Inhibition” value is on record as 30.09%.

Take `CCCCCCn1c(Sc2ccc(C#N)c([N+](=O)[O-])c2)nnc1-c1cc(OC)cc(OC)c1` [TCMDC-135589]: the “% Inhibition” value is given as 37.66%.

Consider `CCN(CC)CCNc1ccc(Nc2ccnc3cc4ccccc4cc23)cc1` [TCMDC-123498], for which the “% Inhibition” value is reported as 93.37%.

As for `CN1CCN(CCCNCc2cccc(Nc3nccc(Nc4ccc(Oc5ccccc5)cc4)n3)c2)CC1` [TCMDC-138616], the “% Inhibition” value amounted to 109.5%.

For the compound `O=S(=O)(c1ccc(OC(F)(F)F)cc1)C1CC2CCC(C1)N2S(=O)(=O)c1ccc(Cl)c(C(F)(F)F)c1` (stereo not drawn) [TCMDC-134267], the “% Inhibition” value came out at 71.42%.

For the compound `COc1cc(Cc2cnc(N)nc2N)cc(OCCCCC#N)c1OC` [TCMDC-138035], the “% Inhibition” value is given as -14.37%.

For `CC(=O)N(C)C1CCN(Cc2cccc(-c3ccc(-c4nc5ccc(C(F)(F)F)cc5[nH]4)cc3)c2)C1` (stereo not shown) [TCMDC-133884], the “% Inhibition” value is -40.19%.

For the compound `Cc1cccc2[nH]c(-c3cccc(-c4ccc(CNCc5ccccc5)cc4)c3)nc12` [TCMDC-132710], the “% Inhibition” value was 64.93%.

`Nc1nc(N)c2c(Cl)c(N3CCOCC3)ccc2n1` [TCMDC-137868]: the “% Inhibition” value is listed as -6.497%.

Consider `Cc1ccccc1CN1CCCN(Cc2ccc(C(=O)Nc3ccc(C(C)(C)C)cc3)cc2)CC1` [TCMDC-136429], for which the “% Inhibition” value was -4.144%.

Take `CCOc1ccc(NC(C)=O)c(O)c1` [TCMDC-125851]: the “% Inhibition” value is reported as 13.93%.

Regarding `COc1cc(CC(C)NCC(O)c2cccc(C(F)(F)F)c2)ccc1OCc1ccccc1` (stereo not shown) [TCMDC-131479], the “% Inhibition” value was 14.56%.

For the compound `Cc1cc(C(=O)Nc2ccc3c(c2)CCN3C2CCN(Cc3cccc(F)c3F)C2)no1` (stereo not drawn) [TCMDC-135079], the “% Inhibition” value is given as -28.63%.

`O=C(NCc1ccc(C(=O)NCc2cccc3ccccc23)cc1)c1ccc(O)c(-c2ccc(Cl)c(Cl)c2)c1` [TCMDC-140878]: the “% Inhibition” value is recorded as 23.84%.

For `CC1(C)N=C(N)N=C(N)C1c1ccc(Cl)c(Cl)c1` (stereo not shown) [TCMDC-137491], the “% Inhibition” value came to -1.127%.

Consider `Cc1nc(-c2nc(NCc3ccc4c(c3)OCO4)ncc2-c2ccsc2)sc1C` [TCMDC-125358], for which the “% Inhibition” value was 15.74%.

Take `COc1cc(C(=O)N2CCOC(CCN3CCC(c4ccc(Cl)cc4)CC3)(c3ccc(Cl)c(Cl)c3)C2)cc(OC)c1OC` (stereo not shown) [TCMDC-135566]: the “% Inhibition” value is -3.164%.

As for `C=CCn1cc(C2CCN(CCCCNC(=O)c3sc(-c4ccc(C(F)(F)F)cc4)nc3CO)CC2)c2cc(OC)ccc21` [TCMDC-138828], the “% Inhibition” value is reported as 92.56%.

Turning to `COc1ccc(CNCCCCCCNCc2ccc(OC)c3ccccc23)c2ccccc12` [TCMDC-137631], the “% Inhibition” value worked out at 111.4%.

On to `CC(C)N1CCN(c2ccc(OCCCCN3CCN(c4cccc(Cl)c4Cl)CC3)cc2Cl)CC1` [TCMDC-136639], for which the “% Inhibition” value is on record as -87.47%.

In the case of `Cc1[nH]c(C)c(-c2ccc(-c3cc(C(F)(F)F)cc(C(F)(F)F)c3)nc2)c(=O)c1Br` [TCMDC-136015], the “% Inhibition” value was determined as 76.88%.

In the case of `O=C(/C=C/c1ccc(F)cc1)NC1CCC(CCN2CCc3ccccc3CC2)CC1` (stereo not drawn) [TCMDC-139451], the “% Inhibition” value is given as -36.35%.

As to `c1cc(CN2CCCCC2)cc(-c2cccc(-c3nc4ccccc4[nH]3)c2)c1` [TCMDC-133914], the “% Inhibition” value came to -55.81%.

Consider `COCCOc1nc(N)nc2ncc(Cc3cc(OC)ccc3OC)c(C)c12` [TCMDC-137754], for which the “% Inhibition” value turned out to be 36.3%.

Regarding `CC(=O)Nc1cccc(CNCc2ccc(-c3cnc(N4CCCC(C)(C)C4)nc3)cc2)c1` [TCMDC-133549], the “% Inhibition” value was -38.45%.

As to `Cc1cccc2nc(-c3ccc(-c4ccc(CNCc5cnn(-c6ccccc6)n5)cc4)cc3)[nH]c12.O=C(O)C(F)(F)F` [TCMDC-132974], the “% Inhibition” value was 25.92%.

Turning to `CCNc1cc(C(=O)N[C@@H](Cc2ccccc2)[C@H](O)CNC2CCC(C)(C)C2)cc(N2CCCCS2(=O)=O)c1` (stereo partly shown) [TCMDC-135302], the “% Inhibition” value worked out at 9.387%.

In the case of `Oc1cccc(Nc2nc(NCc3ccco3)c3ccccc3n2)c1` [TCMDC-124014], the “% Inhibition” value is 8.731%.

As for `CN(Cc1cccc(C#N)c1)C1CCN(c2cc(NC(=O)c3cccc(F)c3)ccn2)CC1` [TCMDC-134972], the “% Inhibition” value turned out to be 21.14%.

As for `O=C(Nc1ccc(Cl)c(Cl)c1)N1CCc2cc3nccc(N4CCN5CCC[C@H]5C4)c3cc21` [TCMDC-140055], the “% Inhibition” value is given as 49.62%.

On to `Cc1cccc(C(=O)Nc2ccnc(N(C)C3CCN(CC(C)C)CC3)c2)c1` [TCMDC-135023], for which the “% Inhibition” value is recorded as -10.51%.

Consider `COc1ccc2nc(C)cc(Nc3ccc(Oc4ccc5ccccc5c4)c(Cl)c3)c2c1` [TCMDC-124209], for which the “% Inhibition” value is -14.35%.

For the compound `CCCC(=O)Nc1ccc(OCCCCN(Cc2ccccc2C(F)(F)F)c2ccc(C(F)(F)F)c(C#N)c2)cc1` [TCMDC-133359], the “% Inhibition” value amounted to 32.41%.

On to `CCOC(=O)c1c(C)n(-c2ccccc2)c2ccc(OC(=O)c3ccc(S(=O)(=O)N(CC)CC)cc3)cc12` [TCMDC-125723], for which the “% Inhibition” value is recorded as 7.356%.

For `NC1CCN(c2nc(NCCc3ccc(O)cc3)nc(NCc3ccccc3-c3ccc(C(F)(F)F)cc3)n2)CC1` [TCMDC-133442], the “% Inhibition” value was 32.82%.

Consider `O=C(Cc1ccccc1)NC(c1ccco1)c1cc(Cl)c2cccnc2c1O` (stereo not shown) [TCMDC-125561], for which the “% Inhibition” value stood at -24.24%.

For the compound `Cc1ccc(Nc2nccc(NCC(O)c3ccc(C(F)(F)F)cc3)n2)cc1` (stereo not shown) [TCMDC-136593], the “% Inhibition” value is 10.35%.

Take `CN1CCC(NCc2ccc(-c3cccc(S(=O)(=O)NCc4ccccc4)c3)cc2)CC1` [TCMDC-132238]: the “% Inhibition” value turned out to be 104.8%.

Turning to `CN(CCCCNC(=O)c1ccc(-c2ccccc2)cc1)C1CCc2c(O)cccc2C1` (stereo not shown) [TCMDC-139005], the “% Inhibition” value turned out to be -43.63%.

With `COc1ccc2ncc(C#N)c(CCN3CCC(NCc4ccc5c(c4)NC(=O)CO5)CC3)c2c1` [TCMDC-135645], the “% Inhibition” value is on record as -0.6152%.

As for `O=C(NCc1ccccc1)Nc1ccc(-c2cccc(-c3nc4ccc(C(F)(F)F)cc4[nH]3)c2)cc1` [TCMDC-133160], the “% Inhibition” value was -18.34%.

`O=C(Nc1ccc2c(c1)CCN2C1CCN(Cc2ccc(F)cc2Cl)C1)c1ccco1` (stereo not drawn) [TCMDC-135068]: the “% Inhibition” value is -23.63%.

Turning to `COc1ccc2nccc([C@@H](O)CN3CCC(NCc4nc5ccccc5[nH]4)CC3)c2c1` [TCMDC-140550], the “% Inhibition” value is 32.31%.

In the case of `COc1ccc(N2C(=O)c3c(c4ccccc4n3C)C2c2ccccc2O)cc1` (stereo not drawn) [TCMDC-124403], the “% Inhibition” value is listed as -39.6%.

As for `COc1ccc(/C=C/C(=O)NCCCCCN2CCC(c3c[nH]c4ccccc34)CC2)cc1O` [TCMDC-139754], the “% Inhibition” value is on record as -52.52%.

For the compound `Brc1cc(CNCCCNc2nc3ccccc3[nH]2)sc1Br` [TCMDC-139801], the “% Inhibition” value is 12.5%.

With `O=C(/C=C/c1ccc(Cl)c(Cl)c1)NC1CCC(CN2CCC(c3cc4ccccc4[nH]3)CC2)CC1` (stereo not shown) [TCMDC-140236], the “% Inhibition” value was 9.147%.

With `Cc1ccnc(NC(c2cccc(OCc3ccccc3)c2)c2ccc3cccnc3c2O)c1` (stereo not shown) [TCMDC-125558], the “% Inhibition” value is given as 93.78%.

For `Cc1ccc(NC(=O)Nc2ccccc2)cc1-c1ccc(C(=O)Nc2ccncc2)cc1` [TCMDC-133701], the “% Inhibition” value is recorded as -4.063%.

As to `COc1ccc(CN2CCC(CNCCc3ccccc3Oc3ccccc3)CC2)cc1` [TCMDC-141350], the “% Inhibition” value is reported as 98.78%.

Regarding `CCCNCc1ccc(-c2ccc(CN(CCOC)C(=O)CCc3ccc(OC)cc3)cc2)nc1` [TCMDC-141539], the “% Inhibition” value was determined as 54.14%.

`O=C(NC(=O)c1ccccc1O)c1ccccc1O` [TCMDC-125868]: the “% Inhibition” value worked out at 4.896%.

As for `CCCCNc1c(CC)c(C)c(C#N)c2nc3ccccc3n12` [TCMDC-125729], the “% Inhibition” value was 72.07%.

`CC(C)C[C@H](NC(=O)c1cc2ccccc2s1)C(=O)N[C@H]1CCN(Cc2ccc(I)c(OCCN3CCCC3)c2)C1` [TCMDC-140287]: the “% Inhibition” value is given as 56%.

Turning to `CCOc1ccc(-c2nc(NC(=O)Cc3cccc(OC)c3)sc2C)cc1` [TCMDC-123618], the “% Inhibition” value is -21.09%.

On to `COc1ccc(OCC(=O)Nc2cc(-c3nc4ccccc4[nH]3)ccc2Cl)cc1` [TCMDC-125425], for which the “% Inhibition” value is given as -8.801%.

Regarding `COC(=O)c1cccc(CN(CCC(O)(C(F)(F)F)C(F)(F)F)C(=O)CC2CCCC2)c1` [TCMDC-133482], the “% Inhibition” value was 48.89%.

On to `CC(C)COc1ccc(Cl)cc1Cc1ccc(-c2nc3ccc(F)cc3[nH]2)o1` [TCMDC-136545], for which the “% Inhibition” value is reported as 33.1%.

For the compound `CCC[C@@H]1CCN[C@H]([C@H](O)c2ccnc3ccc(OC)cc23)C1` [TCMDC-138233], the “% Inhibition” value is -1.678%.

Consider `CCCC(=O)Nc1ccc(OCCCN(Cc2ccccc2OC(F)(F)F)c2ccc(C#N)c(C(F)(F)F)c2)cc1` [TCMDC-135667], for which the “% Inhibition” value came out at 14.29%.

Turning to `CN1CCN(CCCN(Cc2ccc(-c3cccc(CNCc4ccc5c(c4)OCO5)c3)cc2)C(=O)Nc2ccccc2)CC1` [TCMDC-140606], the “% Inhibition” value is 65.32%.

Consider `CCCCCCCNc1cc(C)nc2ccc(OC)cc12.Cl` [TCMDC-137622], for which the “% Inhibition” value was 19.17%.

Turning to `COc1ccc(Nc2cc(C)nc(NCc3ccc4c(c3)OCO4)n2)cc1` [TCMDC-136332], the “% Inhibition” value worked out at 81.18%.

Take `CC1(C)N=C(N)N=C(N)N1c1cccc(I)c1` [TCMDC-138037]: the “% Inhibition” value is -1.195%.

Consider `CCCc1ccc(C2CCN(CCCCNC(=O)c3ccc(NC(=O)c4ccc(Cl)cc4)cc3)CC2)cc1` [TCMDC-138358], for which the “% Inhibition” value was found to be 87.46%.

For the compound `CN(C)CCNc1cc(-c2cccnc2)nc(-c2ccncc2)n1` [TCMDC-125595], the “% Inhibition” value came out at -4.49%.

As to `Cc1cc2c(/C=C/C(=O)NC3CCC(CCN4CCc5ccc(C#N)cc5CC4)CC3)cccc2[nH]1` (stereo not drawn) [TCMDC-139674], the “% Inhibition” value was found to be -23%.
